Measurements taken from PubChem BioAssay AID1159580 (chemical genetic matrix, 2015).
Hit rate of the full screen: of about 5,500 compounds, about 2,000 (36%) were called active. Not shown: some 18% with an inconclusive outcome. Cut-off read from the data, not from the text of the source: active = normalized growth mostly below about 0.91 (no sharp cut-off); inconclusive = no clear call, values can overlap the other calls; inactive = mostly above about 0.92. This is one part of the list.

Assay: chemical genetic growth profiling, strain panel (AID 1159580);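 note: tested at 20 µM; growth read once vehicle control cultures reached saturation at 30 °C; 1 = growth at the plate median or of vehicle wells; lower values mean less growth of the strain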
Details: growth OD
[1] = S. cerevisiae deletion strains, locus YDR150W, strain NUM1, hits give low values
[2] = S. cerevisiae deletion strains, locus YGR078C, strain PAC10, hits give low values
[3] = S. cerevisiae deletion strains, locus YMR307W, strain GAS1, hits give low values
[4] = S. cerevisiae deletion strains, locus YNL153C, strain GIM3, hits give low values
[5] = S. cerevisiae deletion strains, locus YNL322C, strain KRE1, hits give low values
[6] = S. cerevisiae deletion strains, locus YPL241C, strain CIN2, hits give low values

Measured: normalized growth

CC#CCOC(=O)c1c(C)nc2sc3c(c2c1N)CCC(O)C3 (stereo not given)
inactive: S. cerevisiae deletion strains, locus YAL040C, strain CLN3, hits give low values 1.06 | S. cerevisiae deletion strains, locus YCL061C, strain MRC1 (second series), hits give low values 0.993 | [1] 0.987 | S. cerevisiae deletion strains, locus YDR363W, strain ESC2, hits give low values 1 | S. cerevisiae deletion strains, locus YER002W, strain NOP16, hits give low values 0.971 | [2] 0.982 | [3] 0.994 | [4] 1.18 | S. cerevisiae deletion strains, locus YNL175C, strain NOP13, hits give low values 0.955 | S. cerevisiae deletion strains, locus YNL197C, strain WHI3, hits give low values 0.967 | S. cerevisiae deletion strains, locus YNL224C, strain SQS1, hits give low values 0.971 | [5] 0.982 | S. cerevisiae deletion strains, locus YOR083W, strain WHI5 (second series), hits give low values 0.891 | [6] 0.99

CC1(C)CC2C1(O)CCC1(C)C=CC(O)C21CO (stereo not given)
inactive: S. cerevisiae deletion strains, locus YAL013W, strain DEP1, hits give low values 0.99 | S. cerevisiae deletion strains, locus YBR021W, strain FUR4, hits give low values 1.01 | S. cerevisiae deletion strains, locus YBR229C, strain ROT2, hits give low values 0.995 | S. cerevisiae deletion strains, locus YCL029C, strain bik1, hits give low values 0.975 | S. cerevisiae deletion strains, locus YDL035C, strain GPR1, hits give low values 0.983 | S. cerevisiae deletion strains, locus YDL074C, strain BRE1, hits give low values 1.03 | S. cerevisiae deletion strains, locus YDL101C, strain DUN1, hits give low values 0.998 | S. cerevisiae deletion strains, locus YDL134C, strain PPH21, hits give low values 0.998 | S. cerevisiae deletion strains, locus YDL185W, strain tfp1, hits give low values 0.976 | S. cerevisiae deletion strains, locus YDL192W, strain arf1, hits give low values 0.979 | S. cerevisiae deletion strains, locus YDR101C, strain arx1, hits give low values 1 | [1] 0.987 | S. cerevisiae deletion strains, locus YDR162C, strain NBP2, hits give low values 1.03 | S. cerevisiae deletion strains, locus YDR318W, strain mcm21, hits give low values 0.975 | S. cerevisiae deletion strains, locus YDR388W, hits give low values 0.993 | S. cerevisiae deletion strains, locus YDR502C, strain sam2, hits give low values 1.01 | S. cerevisiae deletion strains, locus YEL061C, strain CIN8, hits give low values 0.992 | S. cerevisiae deletion strains, locus YER110C, hits give low values 0.959 | S. cerevisiae deletion strains, locus YER155C, strain BEM2, hits give low values 0.995 | S. cerevisiae deletion strains, locus YER167W, strain BCK2, hits give low values 0.982 | S. cerevisiae deletion strains, locus YGL078C, strain dbp3, hits give low values 0.994 | S. cerevisiae deletion strains, locus YGL086W, strain mad1, hits give low values 0.969 | S. cerevisiae deletion strains, locus YGL248W, strain PDE1, hits give low values 0.993 | [2] 1.03 | S. cerevisiae deletion strains, locus YGR135W, strain pre9, hits give low values 1.02 | S. cerevisiae deletion strains, locus YGR229C, strain SMI1, hits give low values 1.03 | S. cerevisiae deletion strains, locus YGR252W, strain gcn5, hits give low values 0.995 | S. cerevisiae deletion strains, locus YHR030C, strain SLT2, hits give low values 0.982 | S. cerevisiae deletion strains, locus YHR079C, strain IRE1 (second series), hits give low values 0.988 | S. cerevisiae deletion strains, locus YHR094C, strain hxt1, hits give low values 0.98 | S. cerevisiae deletion strains, locus YHR129C, strain ARP1, hits give low values 0.997 | S. cerevisiae deletion strains, locus YHR200W, strain rpn10, hits give low values 0.984 | S. cerevisiae deletion strains, locus YIL066C, strain RNR3, hits give low values 0.992 | S. cerevisiae deletion strains, locus YIL073C, strain SPO22, hits give low values 0.873 | S. cerevisiae deletion strains, locus YIL125W, strain kgd1, hits give low values 0.976 | S. cerevisiae deletion strains, locus YIR030C, strain dcg1, hits give low values 0.99 | S. cerevisiae deletion strains, locus YJL095W, strain BCK1, hits give low values 1.04 | S. cerevisiae deletion strains, locus YJL134W, strain LCB3, hits give low values 0.992 | S. cerevisiae deletion strains, locus YJL168C, strain set2, hits give low values 0.989 | S. cerevisiae deletion strains, locus YJL187C, strain SWE1 (second series), hits give low values 1 | S. cerevisiae deletion strains, locus YJR043C, strain POL32, hits give low values 0.994 | S. cerevisiae deletion strains, locus YJR075W, strain HOC1, hits give low values 0.988 | S. cerevisiae deletion strains, locus YKL009W, strain mrt4, hits give low values 0.95 | S. cerevisiae deletion strains, locus YKL068W, hits give low values 0.98 | S. cerevisiae deletion strains, locus YKL085W, strain MDH1 (second series), hits give low values 0.976 | S. cerevisiae deletion strains, locus YKL085W, strain MDH1, hits give low values 0.976 | S. cerevisiae deletion strains, locus YKL190W, strain CNB1, hits give low values 0.999 | S. cerevisiae deletion strains, locus YKR001C, strain vps1, hits give low values 1 | S. cerevisiae deletion strains, locus YLR039C, strain RIC1, hits give low values 0.945 | S. cerevisiae deletion strains, locus YLR058C, strain SHM2, hits give low values 0.983 | S. cerevisiae deletion strains, locus YLR102C, strain apc9, hits give low values 0.987 | S. cerevisiae deletion strains, locus YLR262C, strain YPT6, hits give low values 0.936 | S. cerevisiae deletion strains, locus YLR268W, strain sec22, hits give low values 1.02 | S. cerevisiae deletion strains, locus YLR330W, strain CHS5, hits give low values 0.984 | S. cerevisiae deletion strains, locus YLR342W, strain FKS1 (second series), hits give low values 0.994 | S. cerevisiae deletion strains, locus YLR371W, strain rom2, hits give low values 0.969 | S. cerevisiae deletion strains, locus YLR418C, strain cdc73, hits give low values 1.06 | S. cerevisiae deletion strains, locus YML016C, strain PPZ1, hits give low values 0.994 | S. cerevisiae deletion strains, locus YML032C, strain rad52, hits give low values 1.09 | S. cerevisiae deletion strains, locus YML124C, strain tub3, hits give low values 0.988 | S. cerevisiae deletion strains, locus YMR078C, strain ctf18, hits give low values 0.985 | S. cerevisiae deletion strains, locus YMR223W, strain ubp8, hits give low values 0.977 | S. cerevisiae deletion strains, locus YMR263W, strain SAP30, hits give low values 1.01 | [3] 1.08 | S. cerevisiae deletion strains, locus YNL067W, strain RPL9B, hits give low values 1.03 | S. cerevisiae deletion strains, locus YNL128W, strain TEP1, hits give low values 0.996 | [4] 1.03 | S. cerevisiae deletion strains, locus YNL233W, strain BNI4, hits give low values 1.04 | S. cerevisiae deletion strains, locus YNL250W, strain rad50, hits give low values 0.973 | S. cerevisiae deletion strains, locus YNL271C, strain bni1, hits give low values 0.973 | S. cerevisiae deletion strains, locus YNL298W, strain CLA4, hits give low values 0.977 | S. cerevisiae deletion strains, locus YNL307C, strain MCK1, hits give low values 0.999 | [5] 0.981 | S. cerevisiae deletion strains, locus YNR052C, strain pop2, hits give low values 0.963 | S. cerevisiae deletion strains, locus YOL006C, strain TOP1, hits give low values 1.03 | S. cerevisiae deletion strains, locus YOL012C, strain htz1 1.26 | S. cerevisiae deletion strains, locus YOL147C, strain pex11, hits give low values 0.977 | S. cerevisiae deletion strains, locus YOR061W, strain CKA2, hits give low values 0.997 | S. cerevisiae deletion strains, locus YOR069W, strain VPS5, hits give low values 0.994 | S. cerevisiae deletion strains, locus YOR136W, strain idh2, hits give low values 0.984 | S. cerevisiae deletion strains, locus YOR144C, strain elg1, hits give low values 0.984 | S. cerevisiae deletion strains, locus YOR184W, strain ser1, hits give low values 0.965 | S. cerevisiae deletion strains, locus YOR316C, strain cot1, hits give low values 0.991 | S. cerevisiae deletion strains, locus YPL055C, strain LGE1, hits give low values 1.03 | [6] 0.991 | S. cerevisiae deletion strains, locus YPR119W, strain clb2, hits give low values 0.988 | S. cerevisiae deletion strains, locus YPR141C, strain kar3, hits give low values 0.982 | S. cerevisiae deletion strains, locus YPR163C, strain tif3, hits give low values 0.972 | S. cerevisiae deletion strains, locus YPR167C, strain met16, hits give low values 0.994 | S. cerevisiae deletion strains, strain wtn01, hits give low values 1.02 | S. cerevisiae strains, strain wild type, hits give low values 0.993
